# According to the supplement of paper PMC4894684:
# Structures can show the parent of a compound that is named as a salt. ± gives the standard deviation of the averaged measurements.
# Test system: Toxoplasma gondii RH (in HFF)
# Assay: parasite growth relative to the screen mean (all compounds = 100%); higher = less inhibition of parasite growth
# Conditions: 5 µM; 72 h; oxygen 21 %
# Procedure, shortened: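 RH β-Gal–GFP Toxoplasma at MOI 1:5 was used to infect confluent human foreskin fibroblasts in 96-well plates within 2 h of pin-transferring compounds to 5 µM final. After 72 h at 21% O2, parasite number was determined by CPRG β-Gal assay against standard curves on the same plate. Growth is relative to the screen mean and averaged over two screens, with all compounds = 100%.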
row,Compound,parasite growth [%]
1,CCOc1cncc(/C=C/CCNC)c1 [TC 2559 difumarate],90.8 ± 7
2,Cc1ccc(C[N+](C)(C)C)o1 [5-Methylfurmethiodide],100 ± 6.6
3,CC(C)(C)OC(=O)c1ncn2c1[C@@H]1CCCN1C(=O)c1c(Br)cccc1-2 [Bretazenil],87.1 ± 5.4
4,CC(CN)CC(=O)O (stereo not given) [3-Methyl-GABA],119 ± 4.7
5,C[C@H](N)Cn1ccc2cc(F)c(Cl)cc21 [Ro 60-0175 fumarate],115 ± 28
6,Cc1nc(N)sc1CCN [Amthamine dihydrobromide],94 ± 4.8
7,NP(N)(=O)NC(=O)c1ccc(F)cc1 [Flurofamide],90 ± 34
8,CN1C[C@H](C(=O)N[C@]2(C)O[C@@]3(O)[C@@H]4CCCN4C(=O)[C@H](Cc4ccccc4)N3C2=O)C[C@@H]2c3cccc4[nH]cc(c34)C[C@H]21 [Dihydroergotamine mesylate],39.27 ± 0.23
9,NCc1cc(O)no1 [Muscimol],154 ± 28
10,COC(=O)/C=C/C(=O)N[C@@H]1CC[C@@]2(O)[C@H]3Cc4ccc(O)c5c4[C@@]2(CCN3CC2CC2)[C@H]1O5 [β-Funaltrexamine hydrochloride],74.5 ± 28
11,CO[C@]12C[C@@H](COC(=O)c3cncc(Br)c3)CN(C)[C@@H]1Cc1cn(C)c3cccc2c13 [Nicergoline],126 ± 5.7
12,NCCc1c[nH]c2ccc(C(N)=O)cc12 [5-Carboxamidotryptamine maleate],158 ± 72
13,O=c1[nH]oc2c1CCNC2 [THIP hydrochloride],119 ± 21
14,COc1cc2c(cc1OC)C1CC(=O)C(CC(C)C)CN1CC2 (stereo not given) [Tetrabenazine],132 ± 1.5
15,CCOC(=O)c1ncn2c1CN(C)C(=O)c1cc(N=[N+]=[N-])ccc1-2,60 ± 14
16,N[C@@H](Cn1oc(=O)[nH]c1=O)C(=O)O [L-Quisqualic acid],99 ± 20
17,O=C1C2CCN(CC2)C1(CO)CO,144 ± 4
18,C[C@H](N)Cc1cnc[nH]1 [(S)-(+)-a-Methylhistamine dihydrobromide],113 ± 11
19,O=c1cccc2n1C[C@@H]1CNC[C@H]2C1 [(-)-Cytisine],128 ± 26
20,C=C(C)[C@H]1CN[C@H](C(=O)O)[C@H]1CC(=O)O [Kainic acid],58.7 ± 12
21,c1ccc2c(c1)[I+]c1ccccc1-2 [Diphenyleneiodonium chloride],< 0
22,CN1[C@@H]2CC[C@H]1CC(OC(=O)N1Cc3ccccc3NC1=O)C2 (stereo not given in full) [DAU 5884 hydrochloride],97.7 ± 16
23,CCCN1CCO[C@@H]2c3cc(O)ccc3OC[C@H]21,96 ± 2.6
24,O=C(O)CCC(CP(=O)(O)O)C(=O)O (stereo not given) [PMPA (NAALADase inhibitor)],126 ± 9.3
25,S=C=Nc1cccc(C2(N3CCCCC3)CCCCC2)c1 [Metaphit],51.3 ± 6
